“And” between values parts separate entries of the source, which are not always exact repeats. Equal entries are not always repeated. Inconclusive results are not listed. Entries that show only a call come without a potency. The source made the active and inactive calls. Unless noted, the call rests on the fitted dose curve; in most records, active means well fitted curve in the direction sought with a large enough effect; inconclusive means small, poorly fitted or top-dose-only effect, or another doubt; inactive means no such curve, though single readings can be large; an effect the other way counts as inactive or inconclusive.
Columns and labels:
[1] = Cell Viability - SK-N-SH (AID 435; calls by dose curve;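 further: potency means the concentration at half of the fitted maximal effect; compound exposure lasted 40 h at 37 °C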); conditions: SK-N-SH neuroblastoma cell viability qHTS
How it was run: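 CellTiter-Glo ATP luminescence, 20 min RT read; cells pre-plated 5 hr, compound 40 hr at 37 °C, 1500 cells/well, complete medium. Normalized DMSO = 0, 100 uM tamoxifen = 100% inhibition; Hill-fit AC50.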

[2] = Cell Viability - N2a (AID 540); conditions: N2a mouse neuroblastoma cell viability; at 92.2 µM (top of the series); further: nearly all actives have a fitted effect of over 45% in size
How it was run: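 Mouse neuroblastoma N2a cells, 1500/well, exposed to compounds 40 h at 37 °C in complete medium. Viability measured as cellular ATP by CellTiter-Glo luminescence; AC50 from Hill fits of concentration-response.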

[3] = Cell Viability - SH-SY5Y (AID 544); conditions: SH-SY5Y neuroblastoma cell viability; viability change, negative = cytotoxic: at 92.2 µM (top of the series); further: nearly all actives have a fitted effect of over 55% in size
How it was run: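 SH-SY5Y human neuroblastoma cells (1500/well) incubated 5 h, then compound-treated 40 h at 37 °C in complete medium. Viability read as intracellular ATP by CellTiter-Glo luminescence after 20 min; AC50 from Hill-equation fits of qHTS concentration-response.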

[4] = Cellular Toxicity (caspase-3) HepG2 (AID 654); conditions: HepG2 caspase-3 activation, luminescence, 0% = DMSO only, 100% = tamoxifen; series mostly up to 92.2 µM;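 further: cells exposed to compound for 16 hours before reading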
How it was run: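 HepG2 cells (1500/well) were treated 16 h at 37 °C in complete medium, then caspase 3/7 activity was read by Caspase-Glo luminescence. Data were normalized to DMSO and 100 uM tamoxifen; AC50 came from Hill-equation fits of qHTS concentration-response.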

[5] = Cellular Toxicity (caspase-3) Hek293 (AID 664); conditions: HEK293 caspase-3 activation, DMSO = 0%, 100 µM tamoxifen = 100%; series mostly up to 92.2 µM;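 further: cells exposed to compound for 16 h at 37 °C before readout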
How it was run: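 HEK293 cells in complete medium treated 16 h at 37 °C, then Caspase-Glo 3/7 luminescence read after 20 min at room temperature. Normalized to DMSO and 100 uM tamoxifen; AC50 from Hill fit of concentration-response.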

[6] = Cellular Toxicity (caspase-3) NIH 3T3 (AID 666); conditions: NIH 3T3 caspase-3 activation, apoptosis/toxicity, 0% DMSO, 100% is 100 µM tamoxifen; series mostly up to 92.2 µM;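 further: caspase signal read after 16 h compound exposure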
How it was run: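 Mouse NIH 3T3 fibroblasts (1000/well) treated 16 h at 37 C; caspase-3/7 activity measured by Caspase-Glo 3/7 luminescence after 20 min. Normalized to DMSO and 100 uM tamoxifen; AC50 from Hill fits.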

[7] = Cell Viability - LYMP1-002 - Assay at 16 hr (AID 948); conditions: LYMP1-002 lymphoblastoid cell viability; series mostly up to 92.2 µM
How it was run: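 LYMP1-002 human lymphoblastoid cells, 2500/well; 5 hr 37 C; cpd 16 hr 37 C; CellTiter-Glo 30 min RT; luminescence (ATP). Concentration-response, Hill-fit AC50. Pos ctrl tetraoctylammonium bromide.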

[8] = MultiTox-Fluor Cytotoxicity Assay - LYMP1-002 - Live Cells (AID 955); conditions: LYMP1-002 lymphoblastoid live-cell protease fluorescence viability; series mostly up to 46.1 µM;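 further: cells exposed to compound for 16 hours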
How it was run: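 Human lymphoblastoid LYMP1-002 cells, 2500/well, treated 16 h at 37 C in complete medium. Live-cell protease activity via GF-AFC fluorescence (Ex/Em 405/510) after 60 min reagent incubation; AC50 from Hill fits.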

[9] = MultiTox-Fluor Cytotoxicity Assay - LYMP1-003 - Live Cells (AID 962); conditions: LYMP1-003 lymphoblastoid cells, MultiTox-Fluor live-cell protease fluorescence; series mostly up to 92.2 µM;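 further: cells exposed to compound for 16 hours at 37 °C; cytotoxic hits lower the live-cell protease signal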
How it was run: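 LYMP1-003 lymphoblastoid cells, 2500/well in complete medium, treated 16 h at 37 C; live-cell protease cleavage of GF-AFC read by fluorescence (Ex/Em 405/510) after 60 min reagent; AC50 from Hill fits of concentration-response.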

[10] = Cell Viability - LYMP1-003 - Assay at 24 hr (AID 963); conditions: LYMP1-003 lymphoblastoid cell viability; series mostly up to 92.2 µM
How it was run: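 Human lymphoblastoid LYMP1-003 cells, 2500/well, treated 24 h at 37 C in complete medium. Viability read as intracellular ATP by CellTiter-Glo luminescence after 30 min at room temperature; AC50 from Hill-equation fits of qHTS concentration-response.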

[11] = Cell Viability - LYMP2-015 (AID 971); conditions: LYMP2-015 lymphoblastoid cell viability; series mostly up to 92.2 µM; further: nearly all actives have a fitted effect of over 55% in size
How it was run: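 LYMP2-015 human lymphoblastoid cells (2500/well) in complete medium, compound-treated 24 h at 37 C; viability read as cellular ATP by CellTiter-Glo luminescence after 30 min at room temperature. AC50 from Hill-equation fits of qHTS concentration-response data.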

[12] = Cell Viability - LYMP2-025 (AID 976); conditions: LYMP2-025 lymphoblastoid cell viability; series mostly up to 92.2 µM
How it was run: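 Human lymphoblastoid LYMP2-025 cells, 2500/well, exposed 24 h at 37 C in complete medium in 1536-well qHTS. Viability as cellular ATP by CellTiter-Glo luminescence; AC50 from Hill fits of concentration-response data.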

[13] = Cell Viability - LYMP2-002 (AID 977); conditions: LYMP2-002 lymphoblastoid cell viability, qHTS; series mostly up to 92.2 µM;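 further: compound exposure lasted 24 h at 37 °C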
How it was run: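 Cytotoxicity is scored as concentration-dependent loss of cellular ATP in a human lymphoblastoid line after 24 hr compound treatment at 37 C. AC50 is obtained by modelling concentration-response data with the Hill equation.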

[14] = Cell Viability - LYMP2-006 (AID 978); conditions: LYMP2-006 lymphoblastoid cell viability, qHTS; series mostly up to 92.2 µM;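 further: cells exposed to compound for 24 hours; nearly all actives have a fitted effect of over 60% in size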
How it was run: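 qHTS, 1536-well; 2500 cells/well, 5 hr 37 C; cpd 24 hr 37 C; CellTiter-Glo 30 min RT; luminescence. Tetraoctylammonium bromide pos. ctrl. AC50 via Hill eqn.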

[15] = Cell Viability - LYMP2-008 (AID 980); conditions: LYMP2-008 lymphoblastoid cell viability, qHTS; series mostly up to 92.2 µM; further: nearly all actives have a fitted effect of over 60% in size
How it was run: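 LYMP2-008 lymphoblastoid cells (2500/well) plated 5 h, then treated 24 h at 37 C in complete medium. Viability read as intracellular ATP by CellTiter-Glo luminescence after 30 min at room temperature; AC50 from Hill fits.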

[16] = Cell Viability - LYMP1-002 - Assay at 24 hr (AID 993); conditions: LYMP1-002 lymphoblastoid cells viability; series mostly up to 92.2 µM
How it was run: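 Human lymphoblastoid LYMP1-002 cells (2500/well) treated 24 h at 37 °C; viability as intracellular ATP by CellTiter-Glo luminescence. Tetraoctylammonium bromide as positive control; AC50 from Hill-equation fits of qHTS concentration-response.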

[17] = Cell Viability - LYMP1-002 - Assay at 40 hr (AID 994); conditions: LYMP1-002 lymphoblastoid cell viability; series mostly up to 92.2 µM; further: nearly all actives have a fitted effect of over 60% in size
How it was run: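 LYMP1-002 human lymphoblastoid cells (2500/well, complete medium) were treated with compounds for 40 hr at 37 C. Intracellular ATP was measured by CellTiter-Glo luminescence, and AC50 values came from Hill-equation fits of concentration-response data; tetraoctylammonium bromide was the positive control.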

[18] = qHTS assay for small molecule agonists of the antioxidant response element (ARE) signaling pathway measured by Nrf2-dependant transcriptional activity (AID 720636; active means well fitted curve in the direction sought with a large enough effect in the repeat runs; an effect the other way counts as inactive or inconclusive;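 further: HepG2 cells with an ARE-driven luciferase reporter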); conditions: ARE-luc HepG2, Nrf2 luciferase reporter, 16 h; series mostly up to 92.4 µM
How it was run: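 Nrf2-dependent transcription is measured in ARE-luc HepG2 cells: compound is applied for 16 hr at 37 C after a 6 hr attachment period, and luciferase activity is quantified by luminescence using ONE-Glo.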

[19] = qHTS assay for small molecule antagonists of retinoid X receptor alpha signaling (AID 588546; active means well fitted inhibition curve with a large enough effect in the signal ratio, with a control signal flat, not every such curve was filed as active; the % refers to the signal ratio;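 further: cells stimulated with 9-cis-retinoic acid as agonist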); conditions: HEK293T RXRa-UAS-bla, beta-lactamase ratio, antagonist mode; measured here: W530 green channel, cytotoxicity proxy
How it was run: (§1)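 Beta-lactamase reporter inhibition, read as CCF4 fluorescence ratio (ex 405, em 460/530 nm) after 2 h at RT. HEK293T UAS-bla cells, 2500/well, were stimulated with 9-cis-RA at 500 or 100 nM final alongside test compound for 18 h at 37 C.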

[20] = molecular target: Retinoic acid receptor RXR-alpha (Homo sapiens) (UniProt P19793); experiment: as above; conditions: HEK293T RXRa-UAS-bla, beta-lactamase ratio, antagonist mode
How it was run: as §1

Sequence of Retinoic acid receptor RXR-alpha (Homo sapiens) (P19793 whole entry, looked up): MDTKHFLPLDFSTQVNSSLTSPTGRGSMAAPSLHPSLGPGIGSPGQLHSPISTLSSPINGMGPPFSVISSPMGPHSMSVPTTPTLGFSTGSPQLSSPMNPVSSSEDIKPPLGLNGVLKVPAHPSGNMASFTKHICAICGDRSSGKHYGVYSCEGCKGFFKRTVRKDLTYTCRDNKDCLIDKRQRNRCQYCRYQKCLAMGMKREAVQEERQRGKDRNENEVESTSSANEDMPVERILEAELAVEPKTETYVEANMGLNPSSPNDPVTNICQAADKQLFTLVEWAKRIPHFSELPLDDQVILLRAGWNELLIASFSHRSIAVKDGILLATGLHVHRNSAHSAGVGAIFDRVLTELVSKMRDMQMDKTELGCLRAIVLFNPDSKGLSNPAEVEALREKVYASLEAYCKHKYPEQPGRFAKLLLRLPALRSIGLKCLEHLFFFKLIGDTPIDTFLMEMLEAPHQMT

C[C@]12CC[C@H]3[C@@H](CCC4=CC(=O)CC[C@@]43C)[C@@H]1CC[C@@H]2O
Potency [1]: > 92 µM (inactive)
activity change, negative = cytotoxicity [2]: -5.73% (inactive)
Potency [3]: inactive
outcome [4]: inactive
outcome [5]: inactive
outcome [6]: inactive
Potency [7]: inactive
outcome [8]: inactive
Potency [9]: inactive
Potency [10]: inactive
Potency [11]: inactive
Potency [12]: inactive
Potency [13]: inactive
Potency [14]: inactive
Potency [15]: inactive
Potency [16]: inactive
Potency [17]: inactive
outcome [18]: inactive

CC(C)(C)OO
Potency [1]: > 92 µM (inactive)
activity change, negative = cytotoxicity [2]: 1.33% (inactive) and -10.7% (inactive)
Potency [3]: inactive
outcome [4]: inactive
outcome [5]: inactive
outcome [6]: inactive
Potency [7]: inactive
outcome [8]: inactive
Potency [9]: inactive
Potency [10]: inactive
Potency [11]: inactive
Potency [12]: inactive
Potency [13]: inactive
Potency [14]: inactive
Potency [15]: inactive
Potency [16]: inactive
Potency [17]: inactive
max response [19]: -3.93% and -2.51%
max response [20]: 34% (inactive) and 10.1% (inactive)
outcome [18]: inactive

Brc1ccc(Oc2cc(Br)c(Br)cc2Br)c(Br)c1
Potency [1]: > 92 µM (inactive)
activity change, negative = cytotoxicity [2]: -86.7% (active) and -80.4% (active)
Potency [3]: inactive
outcome [4]: inactive
outcome [5]: inactive
outcome [6]: inactive
Potency [7]: inactive
outcome [8]: inactive
Potency [9]: inactive
Potency [10]: inactive
Potency [11]: inactive
Potency [12]: inactive
Potency [13]: inactive
Potency [14]: inactive
Potency [15]: inactive
Potency [16]: inactive
Potency [17]: inactive
max response [19]: 10.6% and 6.53%
max response [20]: -5.38% (inactive) and -23.6% (inactive)
outcome [18]: inactive

Cc1cccc(C#N)c1
Potency [1]: > 92 µM (inactive)
activity change, negative = cytotoxicity [2]: -2.18% (inactive)
Potency [3]: inactive
outcome [4]: inactive
outcome [5]: inactive
outcome [6]: inactive
Potency [7]: inactive
outcome [8]: inactive
Potency [9]: inactive
Potency [10]: inactive
Potency [11]: inactive
Potency [12]: inactive
Potency [13]: inactive
Potency [14]: inactive
Potency [15]: inactive
Potency [16]: inactive
Potency [17]: inactive
max response [19]: 3.52%
max response [20]: 20.5% (inactive)
outcome [18]: inactive

Clc1nc(Cl)nc(Nc2ccccc2Cl)n1
Potency [1]: > 92 µM (inactive)
activity change, negative = cytotoxicity [2]: 9.08% (inactive)
Potency [3]: inactive
outcome [4]: inactive
outcome [5]: inactive
outcome [6]: inactive
Potency [7]: inactive
outcome [8]: inactive
Potency [9]: inactive
Potency [10]: inactive
Potency [11]: inactive
Potency [12]: inactive
Potency [13]: inactive
Potency [14]: inactive
Potency [15]: inactive
Potency [16]: inactive
Potency [17]: inactive
max response [19]: 1.32%
max response [20]: 8.47% (inactive)

C=CCOC(C)=O
Potency [1]: > 92 µM (inactive)
activity change, negative = cytotoxicity [2]: -14.3% (inactive)
Potency [3]: inactive
outcome [4]: inactive
outcome [5]: inactive
outcome [6]: inactive
Potency [7]: inactive
outcome [8]: inactive
Potency [9]: inactive
Potency [10]: inactive
Potency [11]: inactive
Potency [12]: inactive
Potency [13]: inactive
Potency [14]: inactive
Potency [15]: inactive
Potency [16]: inactive
Potency [17]: inactive
max response [19]: -2.08%
max response [20]: 2.59% (inactive)
outcome [18]: inactive

O=NN(CCO)CCO
Potency [1]: > 92 µM (inactive)
activity change, negative = cytotoxicity [2]: -10.5% (inactive)
Potency [3]: inactive
outcome [4]: inactive
outcome [5]: inactive
outcome [6]: inactive
Potency [7]: inactive
outcome [8]: inactive
Potency [9]: inactive
Potency [10]: inactive
Potency [11]: inactive
Potency [12]: inactive
Potency [13]: inactive
Potency [14]: inactive
Potency [15]: inactive
Potency [16]: inactive
Potency [17]: inactive
max response [19]: -0.955%
max response [20]: 16.4% (inactive)
outcome [18]: inactive

Reference: PubChem BioAssay (NCATS)
